# Assay results reported in PMC7862700, “An all-to-all approach to the identification of sequence-specific readers for epigenetic DNA modifications on cytosine”.
# Assays:
# Experiment in all cases: DAPPL (digital affinity profiling via proximity ligation, sequencing); 10 mM Tris-HCl pH 7.5, 50 mM NaCl, 1 mM DTT, 4% glycerol, room temperature, 30 min; GST-TFs on glutathione beads, 16-mer random dsDNA library, 0.1% formaldehyde crosslink after washing; high values mean tight binding
# [1] = target: T1, FLI1 (Homo sapiens, UniProt Q01543 1-452); settings: protein: recombinant; tags: N-terminal GST; dsDNA, one strand shown
# T1 sequence: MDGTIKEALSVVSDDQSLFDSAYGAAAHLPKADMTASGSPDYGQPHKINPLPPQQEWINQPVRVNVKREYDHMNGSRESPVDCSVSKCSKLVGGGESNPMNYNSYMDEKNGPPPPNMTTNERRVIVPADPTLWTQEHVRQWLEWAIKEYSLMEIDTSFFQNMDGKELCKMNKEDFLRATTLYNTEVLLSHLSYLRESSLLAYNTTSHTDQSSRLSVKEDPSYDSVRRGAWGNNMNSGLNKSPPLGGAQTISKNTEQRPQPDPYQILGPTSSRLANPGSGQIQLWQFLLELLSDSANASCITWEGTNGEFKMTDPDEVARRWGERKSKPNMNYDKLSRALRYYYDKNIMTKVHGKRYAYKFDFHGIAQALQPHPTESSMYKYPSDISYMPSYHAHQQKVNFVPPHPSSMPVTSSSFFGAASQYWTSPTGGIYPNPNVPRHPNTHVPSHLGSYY
# In short: (§1)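 Yeast served to express human transcription factors as GST fusions, which were then captured on glutathione beads and labelled with DNA barcodes. Pooled with a tag-only sample, they were incubated with 200 nmole of a 16-mer random double-stranded DNA library for 30 min at room temperature in Tris/NaCl/DTT/glycerol buffer, washed, crosslinked with 0.1% formaldehyde, ligated by proximity, amplified by PCR and sequenced. Dividing each hexamer's read frequency for a factor by its frequency for the tag-only sample gives the binding signal.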
# [2] = target: T2, ELK1 (Homo sapiens, UniProt P19419 1-428); settings: protein: recombinant; tags: N-terminal GST; dsDNA, one strand shown
# T2 sequence: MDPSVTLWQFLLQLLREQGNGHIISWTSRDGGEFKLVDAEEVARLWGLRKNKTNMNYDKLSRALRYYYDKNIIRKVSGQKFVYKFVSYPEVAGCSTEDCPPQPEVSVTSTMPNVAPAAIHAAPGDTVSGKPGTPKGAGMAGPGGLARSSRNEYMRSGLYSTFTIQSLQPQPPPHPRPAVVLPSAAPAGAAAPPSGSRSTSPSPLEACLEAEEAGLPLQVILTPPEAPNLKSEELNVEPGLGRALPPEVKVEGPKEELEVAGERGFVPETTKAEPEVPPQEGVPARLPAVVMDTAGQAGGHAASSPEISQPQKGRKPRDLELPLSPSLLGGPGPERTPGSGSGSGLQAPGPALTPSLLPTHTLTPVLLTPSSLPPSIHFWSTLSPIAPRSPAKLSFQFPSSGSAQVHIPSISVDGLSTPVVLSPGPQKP
# In short: as §1
# [3] = target: T3, GABPA (Homo sapiens, UniProt Q06546 1-454); settings: protein: recombinant; tags: N-terminal GST; dsDNA, one strand shown
# T3 sequence: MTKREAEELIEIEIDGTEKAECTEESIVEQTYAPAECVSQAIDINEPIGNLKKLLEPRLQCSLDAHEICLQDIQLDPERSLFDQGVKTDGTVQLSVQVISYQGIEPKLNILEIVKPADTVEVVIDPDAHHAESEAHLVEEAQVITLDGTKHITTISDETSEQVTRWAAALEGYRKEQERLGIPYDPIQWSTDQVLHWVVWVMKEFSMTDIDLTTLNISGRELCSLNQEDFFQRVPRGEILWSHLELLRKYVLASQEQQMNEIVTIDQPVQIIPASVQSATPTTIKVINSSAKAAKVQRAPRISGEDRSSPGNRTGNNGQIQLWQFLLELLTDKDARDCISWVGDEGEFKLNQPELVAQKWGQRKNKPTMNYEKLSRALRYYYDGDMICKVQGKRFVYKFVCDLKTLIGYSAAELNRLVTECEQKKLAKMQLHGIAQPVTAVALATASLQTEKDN
# In short: as §1
# [4] = target: T4, ERG (Homo sapiens, UniProt P11308 1-479); settings: protein: recombinant; tags: N-terminal GST; dsDNA, one strand shown
# T4 sequence: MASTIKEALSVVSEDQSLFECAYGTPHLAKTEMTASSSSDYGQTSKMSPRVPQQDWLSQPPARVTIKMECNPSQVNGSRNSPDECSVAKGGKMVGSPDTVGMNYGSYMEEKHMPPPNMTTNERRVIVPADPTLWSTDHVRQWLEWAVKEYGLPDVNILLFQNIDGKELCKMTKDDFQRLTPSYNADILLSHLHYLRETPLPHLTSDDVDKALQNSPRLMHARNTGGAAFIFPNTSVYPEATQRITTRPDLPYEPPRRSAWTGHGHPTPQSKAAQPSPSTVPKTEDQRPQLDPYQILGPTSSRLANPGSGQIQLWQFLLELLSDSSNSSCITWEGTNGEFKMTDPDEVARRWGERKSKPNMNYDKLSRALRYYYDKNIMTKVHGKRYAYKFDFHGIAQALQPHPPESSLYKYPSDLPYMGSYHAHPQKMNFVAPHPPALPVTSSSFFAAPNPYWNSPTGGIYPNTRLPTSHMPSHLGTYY
# In short: as §1
# [5] = target: ELF1 (Homo sapiens, UniProt P32519 1-619); settings: protein: recombinant; tags: N-terminal GST; dsDNA, one strand shown
# ELF1, sequence (P32519 whole entry): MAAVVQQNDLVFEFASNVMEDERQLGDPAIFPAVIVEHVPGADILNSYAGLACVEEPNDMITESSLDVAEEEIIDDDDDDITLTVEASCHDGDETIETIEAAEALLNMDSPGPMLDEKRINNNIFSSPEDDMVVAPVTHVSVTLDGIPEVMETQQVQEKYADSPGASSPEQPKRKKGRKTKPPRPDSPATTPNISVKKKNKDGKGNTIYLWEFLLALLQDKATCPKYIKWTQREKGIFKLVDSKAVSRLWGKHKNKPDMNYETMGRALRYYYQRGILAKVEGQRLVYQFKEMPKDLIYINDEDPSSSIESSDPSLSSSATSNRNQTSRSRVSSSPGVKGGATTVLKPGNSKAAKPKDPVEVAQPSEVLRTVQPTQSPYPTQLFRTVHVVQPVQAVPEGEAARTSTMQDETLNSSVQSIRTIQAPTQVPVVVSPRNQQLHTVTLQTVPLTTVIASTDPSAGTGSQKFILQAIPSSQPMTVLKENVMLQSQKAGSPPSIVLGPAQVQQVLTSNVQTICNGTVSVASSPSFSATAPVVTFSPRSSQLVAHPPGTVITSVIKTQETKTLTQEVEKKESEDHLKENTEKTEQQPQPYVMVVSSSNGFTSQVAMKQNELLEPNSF
# In short: as §1
# [6] = target: T5, EHF (Homo sapiens, UniProt Q9NZC4 1-300); settings: protein: recombinant; tags: N-terminal GST; dsDNA, one strand shown
# T5 sequence: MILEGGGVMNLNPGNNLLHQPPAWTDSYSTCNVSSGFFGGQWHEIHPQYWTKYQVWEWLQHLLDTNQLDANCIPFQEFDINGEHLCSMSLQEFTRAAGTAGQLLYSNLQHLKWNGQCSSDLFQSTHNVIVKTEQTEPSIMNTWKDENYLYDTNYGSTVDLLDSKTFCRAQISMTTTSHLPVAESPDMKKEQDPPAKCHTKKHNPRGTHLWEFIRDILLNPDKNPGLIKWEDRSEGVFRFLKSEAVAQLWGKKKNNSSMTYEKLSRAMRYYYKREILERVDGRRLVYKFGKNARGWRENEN
# In short: as §1
# [7] = target: SPI1 (Homo sapiens, UniProt P17947 1-270); settings: protein: recombinant; tags: N-terminal GST; dsDNA, one strand shown
# In short: as §1
# [8] = target: SPIB (Homo sapiens, UniProt Q01892 1-262); settings: protein: recombinant; tags: N-terminal GST; dsDNA, one strand shown
# SPIB, sequence (Q01892 whole entry): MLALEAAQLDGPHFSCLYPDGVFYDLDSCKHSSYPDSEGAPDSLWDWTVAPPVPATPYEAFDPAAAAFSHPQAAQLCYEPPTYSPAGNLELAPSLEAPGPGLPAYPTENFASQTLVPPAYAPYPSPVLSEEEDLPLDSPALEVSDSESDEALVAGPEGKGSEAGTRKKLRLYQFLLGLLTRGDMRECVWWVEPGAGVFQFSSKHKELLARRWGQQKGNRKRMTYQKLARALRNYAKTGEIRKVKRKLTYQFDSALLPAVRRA
# In short: as §1
# [9] = target: T6, ELK3 (Homo sapiens, UniProt P41970 1-407); settings: protein: recombinant; tags: N-terminal GST; dsDNA, one strand shown
# T6 sequence: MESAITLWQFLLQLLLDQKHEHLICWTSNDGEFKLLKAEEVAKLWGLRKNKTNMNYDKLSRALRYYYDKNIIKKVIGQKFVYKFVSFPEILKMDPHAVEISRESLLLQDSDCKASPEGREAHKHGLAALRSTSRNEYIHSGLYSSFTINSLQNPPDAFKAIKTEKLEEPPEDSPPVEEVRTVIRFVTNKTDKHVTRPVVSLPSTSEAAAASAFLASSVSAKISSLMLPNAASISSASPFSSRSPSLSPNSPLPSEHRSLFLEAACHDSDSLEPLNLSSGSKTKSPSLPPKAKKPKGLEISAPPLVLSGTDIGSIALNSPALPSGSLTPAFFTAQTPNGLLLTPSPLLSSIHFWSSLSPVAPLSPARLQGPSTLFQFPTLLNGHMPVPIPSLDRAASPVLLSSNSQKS
# In short: as §1
# [10] = target: T7, FEV (Homo sapiens, UniProt Q99581 1-238); settings: protein: recombinant; tags: N-terminal GST; dsDNA, one strand shown
# T7 sequence: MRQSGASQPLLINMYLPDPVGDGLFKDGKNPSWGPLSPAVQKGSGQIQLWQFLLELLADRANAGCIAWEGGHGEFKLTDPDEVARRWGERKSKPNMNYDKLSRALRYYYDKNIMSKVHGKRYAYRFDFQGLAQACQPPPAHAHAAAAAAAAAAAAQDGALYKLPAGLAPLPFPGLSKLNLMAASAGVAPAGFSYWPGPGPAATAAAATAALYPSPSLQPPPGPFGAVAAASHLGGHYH
# In short: as §1
# [11] = target: ETV5 (Homo sapiens, UniProt P41161 1-510); settings: protein: recombinant; tags: N-terminal GST; dsDNA, one strand shown
# ETV5, sequence (P41161 whole entry): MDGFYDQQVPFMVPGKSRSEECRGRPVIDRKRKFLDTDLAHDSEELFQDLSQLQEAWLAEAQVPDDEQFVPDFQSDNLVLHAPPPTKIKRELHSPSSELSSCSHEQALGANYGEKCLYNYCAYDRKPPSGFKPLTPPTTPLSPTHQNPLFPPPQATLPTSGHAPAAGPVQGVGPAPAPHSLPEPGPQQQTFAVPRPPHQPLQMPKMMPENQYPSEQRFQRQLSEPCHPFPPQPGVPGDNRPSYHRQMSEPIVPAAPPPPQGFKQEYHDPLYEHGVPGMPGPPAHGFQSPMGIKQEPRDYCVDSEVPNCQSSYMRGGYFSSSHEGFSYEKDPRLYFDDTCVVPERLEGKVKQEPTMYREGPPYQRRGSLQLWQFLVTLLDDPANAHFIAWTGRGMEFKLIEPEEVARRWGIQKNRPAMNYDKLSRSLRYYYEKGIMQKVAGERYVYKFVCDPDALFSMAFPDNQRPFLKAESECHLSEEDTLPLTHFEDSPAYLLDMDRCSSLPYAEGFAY
# In short: as §1
# [12] = target: HSF1 (Homo sapiens, UniProt Q00613 1-529); settings: protein: recombinant; tags: N-terminal GST; chain copies: 3; dsDNA, one strand shown
# HSF1, sequence (Q00613 whole entry): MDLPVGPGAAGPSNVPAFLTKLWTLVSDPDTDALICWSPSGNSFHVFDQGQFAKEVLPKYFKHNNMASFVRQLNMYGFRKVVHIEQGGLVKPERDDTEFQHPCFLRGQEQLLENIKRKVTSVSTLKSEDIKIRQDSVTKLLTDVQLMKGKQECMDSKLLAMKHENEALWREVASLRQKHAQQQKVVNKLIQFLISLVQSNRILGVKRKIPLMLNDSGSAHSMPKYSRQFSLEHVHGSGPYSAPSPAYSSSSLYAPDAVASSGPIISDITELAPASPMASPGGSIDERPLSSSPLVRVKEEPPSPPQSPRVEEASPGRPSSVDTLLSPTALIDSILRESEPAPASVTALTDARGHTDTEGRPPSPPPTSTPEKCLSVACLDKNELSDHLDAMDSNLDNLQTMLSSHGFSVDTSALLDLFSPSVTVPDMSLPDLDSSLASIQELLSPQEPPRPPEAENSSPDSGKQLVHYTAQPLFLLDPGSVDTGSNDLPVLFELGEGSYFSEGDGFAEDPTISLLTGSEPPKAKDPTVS
# In short: as §1
# [13] = target: T8, SPIC (Homo sapiens, UniProt Q8N5J4 1-248); settings: protein: recombinant; tags: N-terminal GST; dsDNA, one strand shown
# T8 sequence: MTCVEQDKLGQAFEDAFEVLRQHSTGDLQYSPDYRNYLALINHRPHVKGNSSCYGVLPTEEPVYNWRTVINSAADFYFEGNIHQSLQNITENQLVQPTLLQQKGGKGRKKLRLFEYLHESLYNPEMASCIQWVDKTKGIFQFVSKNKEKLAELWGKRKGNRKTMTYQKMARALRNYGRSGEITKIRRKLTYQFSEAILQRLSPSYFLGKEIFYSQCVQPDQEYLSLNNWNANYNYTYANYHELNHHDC
# In short: as §1
# [14] = target: ELF4 (Homo sapiens, UniProt Q99607 1-663); settings: protein: recombinant; tags: N-terminal GST; dsDNA, one strand shown
# ELF4, sequence (Q99607 whole entry): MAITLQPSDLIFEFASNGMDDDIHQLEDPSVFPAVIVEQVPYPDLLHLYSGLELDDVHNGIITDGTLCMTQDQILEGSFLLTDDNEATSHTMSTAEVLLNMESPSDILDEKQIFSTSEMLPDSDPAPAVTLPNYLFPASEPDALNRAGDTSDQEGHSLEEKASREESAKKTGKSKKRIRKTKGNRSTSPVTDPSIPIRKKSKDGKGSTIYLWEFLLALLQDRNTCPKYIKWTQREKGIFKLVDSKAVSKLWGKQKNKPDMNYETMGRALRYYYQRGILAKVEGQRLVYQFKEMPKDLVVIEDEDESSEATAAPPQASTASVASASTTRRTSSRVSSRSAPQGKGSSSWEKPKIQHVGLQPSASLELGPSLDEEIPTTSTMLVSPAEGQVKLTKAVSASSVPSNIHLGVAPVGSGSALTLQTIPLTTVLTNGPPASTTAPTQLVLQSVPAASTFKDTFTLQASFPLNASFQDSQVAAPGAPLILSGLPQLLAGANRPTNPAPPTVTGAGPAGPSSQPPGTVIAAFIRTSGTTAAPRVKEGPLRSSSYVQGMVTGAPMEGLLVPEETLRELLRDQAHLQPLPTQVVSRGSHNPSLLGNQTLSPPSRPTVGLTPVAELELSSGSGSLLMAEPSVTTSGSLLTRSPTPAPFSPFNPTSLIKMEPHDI
# In short: as §1
# [15] = target: T9, ELK4 (Homo sapiens, UniProt P28324-2 1-405); settings: protein: recombinant; tags: N-terminal GST; dsDNA, one strand shown
# T9 sequence: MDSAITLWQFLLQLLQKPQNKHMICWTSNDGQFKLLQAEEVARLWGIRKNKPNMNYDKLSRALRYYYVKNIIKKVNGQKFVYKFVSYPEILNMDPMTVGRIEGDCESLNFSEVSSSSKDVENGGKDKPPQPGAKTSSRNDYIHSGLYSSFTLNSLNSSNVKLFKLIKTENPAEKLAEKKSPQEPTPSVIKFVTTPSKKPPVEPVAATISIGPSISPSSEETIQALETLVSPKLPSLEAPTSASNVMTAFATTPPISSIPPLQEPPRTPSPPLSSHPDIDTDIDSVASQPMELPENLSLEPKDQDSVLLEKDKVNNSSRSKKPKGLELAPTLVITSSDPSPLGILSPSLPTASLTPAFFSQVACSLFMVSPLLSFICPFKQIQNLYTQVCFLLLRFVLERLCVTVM
# In short: as §1
# [16] = target: T10, ETV2 (Homo sapiens, UniProt O00321 1-342); settings: protein: recombinant; tags: N-terminal GST; dsDNA, one strand shown
# T10 sequence: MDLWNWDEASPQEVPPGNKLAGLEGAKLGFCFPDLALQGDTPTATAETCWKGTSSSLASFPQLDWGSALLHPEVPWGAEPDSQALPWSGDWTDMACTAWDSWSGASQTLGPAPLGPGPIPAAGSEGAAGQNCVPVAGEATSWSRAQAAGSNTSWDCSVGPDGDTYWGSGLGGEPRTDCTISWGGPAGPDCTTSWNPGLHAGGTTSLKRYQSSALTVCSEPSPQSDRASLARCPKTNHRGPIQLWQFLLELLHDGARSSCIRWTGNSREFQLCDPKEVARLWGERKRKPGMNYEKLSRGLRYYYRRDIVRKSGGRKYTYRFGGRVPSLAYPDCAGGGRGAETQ
# In short: as §1
# [17] = target: T11, ELF3 (Homo sapiens, UniProt P78545 1-371); settings: protein: recombinant; tags: N-terminal GST; dsDNA, one strand shown
# T11 sequence: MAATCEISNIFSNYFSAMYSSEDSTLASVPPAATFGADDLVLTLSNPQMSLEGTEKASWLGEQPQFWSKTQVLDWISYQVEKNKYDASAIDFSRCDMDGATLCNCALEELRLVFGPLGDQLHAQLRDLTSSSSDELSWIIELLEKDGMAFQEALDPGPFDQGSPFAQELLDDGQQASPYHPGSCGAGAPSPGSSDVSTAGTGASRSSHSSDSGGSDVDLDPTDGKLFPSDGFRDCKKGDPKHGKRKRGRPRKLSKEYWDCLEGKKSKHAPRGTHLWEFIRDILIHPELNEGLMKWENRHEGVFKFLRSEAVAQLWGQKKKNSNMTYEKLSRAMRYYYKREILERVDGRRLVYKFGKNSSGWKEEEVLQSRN
# In short: as §1
# [18] = target: CRX (Homo sapiens, UniProt O43186 1-299); settings: protein: recombinant; tags: N-terminal GST; dsDNA, one strand shown
# CRX, sequence (O43186 whole entry): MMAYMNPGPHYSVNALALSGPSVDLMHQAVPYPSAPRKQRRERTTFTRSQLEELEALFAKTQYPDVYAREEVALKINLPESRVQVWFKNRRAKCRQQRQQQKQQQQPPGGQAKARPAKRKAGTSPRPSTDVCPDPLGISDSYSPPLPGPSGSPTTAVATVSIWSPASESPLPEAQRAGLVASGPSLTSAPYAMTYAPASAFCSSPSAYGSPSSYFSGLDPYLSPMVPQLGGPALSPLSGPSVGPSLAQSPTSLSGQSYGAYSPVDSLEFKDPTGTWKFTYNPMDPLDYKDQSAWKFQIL
# In short: as §1
# [19] = target: ETV1 (Homo sapiens, UniProt P50549 1-477); settings: protein: recombinant; tags: N-terminal GST; dsDNA, one strand shown
# ETV1, sequence (P50549 whole entry): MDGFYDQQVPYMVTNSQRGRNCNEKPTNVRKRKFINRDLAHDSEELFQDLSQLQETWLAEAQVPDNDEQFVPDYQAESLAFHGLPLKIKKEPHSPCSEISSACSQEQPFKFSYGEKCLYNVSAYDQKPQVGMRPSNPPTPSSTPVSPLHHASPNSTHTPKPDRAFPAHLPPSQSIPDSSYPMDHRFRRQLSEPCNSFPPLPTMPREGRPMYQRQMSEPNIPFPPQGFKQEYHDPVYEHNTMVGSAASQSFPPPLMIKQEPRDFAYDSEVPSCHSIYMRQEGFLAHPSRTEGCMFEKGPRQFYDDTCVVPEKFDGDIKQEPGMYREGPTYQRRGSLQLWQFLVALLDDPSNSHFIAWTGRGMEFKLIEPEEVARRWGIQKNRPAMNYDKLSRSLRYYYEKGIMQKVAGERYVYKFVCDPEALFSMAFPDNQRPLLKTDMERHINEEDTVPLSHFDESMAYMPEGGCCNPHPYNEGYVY
# In short: as §1
sequence,measurement,setting,value
ACCCTT,binding signal,[1],"1.3 fold enrichment (6-mer frequency, TF over GST control)"
same,binding signal,[2],"1.23 fold enrichment (6-mer frequency, TF over GST control)"
same,binding signal,[3],"1.23 fold enrichment (6-mer frequency, TF over GST control)"
same,binding signal,[4],"1.19 fold enrichment (6-mer frequency, TF over GST control)"
same,binding signal,[5],"1.16 fold enrichment (6-mer frequency, TF over GST control)"
same,binding signal,[6],"1.18 fold enrichment (6-mer frequency, TF over GST control)"
same,binding signal,[7],"1.21 fold enrichment (6-mer frequency, TF over GST control)"
same,binding signal,[8],"1.19 fold enrichment (6-mer frequency, TF over GST control)"
same,binding signal,[9],"1.2 fold enrichment (6-mer frequency, TF over GST control)"
same,binding signal,[10],"1.21 fold enrichment (6-mer frequency, TF over GST control)"
same,binding signal,[11],"1.25 fold enrichment (6-mer frequency, TF over GST control)"
same,binding signal,[12],"1.09 fold enrichment (6-mer frequency, TF over GST control)"
same,binding signal,[13],"1.02 fold enrichment (6-mer frequency, TF over GST control)"
same,binding signal,[14],"1.26 fold enrichment (6-mer frequency, TF over GST control)"
same,binding signal,[15],"1.08 fold enrichment (6-mer frequency, TF over GST control)"
same,binding signal,[16],"1.33 fold enrichment (6-mer frequency, TF over GST control)"
same,binding signal,[17],"1.23 fold enrichment (6-mer frequency, TF over GST control)"
same,binding signal,[18],"1.15 fold enrichment (6-mer frequency, TF over GST control)"
same,binding signal,[19],"1.18 fold enrichment (6-mer frequency, TF over GST control)"
